Screens deposited in PubChem by several laboratories.
Compounds with a hit are over-represented: about 1.1% of the library has one in this group of screens.
Vc quorum ag: quorum light induction in luxS cqsA deficient V. cholerae; 0.16% of 350,000 active; V. cholerae BH1578 lux reporter, luminescence, 6 h; activation, % at 18.7 µM; AID 588436; in the data active = activation mostly above about 9.7%, no sharp cut-off
Yp Topo-I inh: inhibitors of Yersinia pestis topoisomerase I; Y. pestis Topo-I cleavage product accumulation, plate reader; activity, % at 10 µM; 0.064% of 360,000 active; AID 504884; in the data active = activity above about 50%, passing the limit was not always enough
PrPC surface inh: cell surface PrPC inhibition, primary TR-FRET screen | TR-FRET read-out | AID 720596 | 0.43% of 370,000 active | inhibition, % at 13.8 µM | P04156; in the data active = inhibition above about 24%; note: 0% = median of the test wells and 100% = reference compound wells
CCHF vOTU inh-1: CCHFV vOTU protease inhibition; Pep-AMC fluorescence; 0.55% of 370,000 active; inhibition, % at 11.5 µM; note: 0% = vehicle wells with enzyme and 100% = no enzyme wells
CCHF vOTU inh-2: confirmation of CCHF virus vOTU protease inhibitors; shares compounds with CCHF vOTU inh-1; Recombinant CCHFV vOTU, Pep-AMC fluorescence; inhibition, % at 11.5 µM; 17% of 1,900 active
Active calls of the source: *. Cut-off read from the data, not from the text of the source, unless noted: active = inhibition above about 30%; inactive = the rest.

Results for Cn1c(CNC(=O)CNS(=O)(=O)c2ccc(F)cc2F)cc(=O)n(C)c1=O ?
Vc quorum ag: 0; Yp Topo-I inh: -2; PrPC surface inh: -4; CCHF vOTU inh-1: 9

What do the screens show for `O=C(c1ccc(C(F)(F)F)cc1)N1CCC(=O)N([C@H](COCc2ccc(Cl)cc2)Cc2ccccc2)CC1`?
PrPC surface inh: 17; CCHF vOTU inh-1: 32*; CCHF vOTU inh-2: 7

Results for NS(=O)(=O)c1ccc(Nc2ccc([N+](=O)[O-])c3nonc23)cc1 ?
Vc quorum ag: 0; Yp Topo-I inh: 1; PrPC surface inh: -60; CCHF vOTU inh-1: 31*; CCHF vOTU inh-2: 17

How did CCc1ccccc1NC(=O)C(Cc1ccccc1)c1nn[nH]n1 (stereo not drawn) do in these assays?
Vc quorum ag: 0; Yp Topo-I inh: -1; PrPC surface inh: -7; CCHF vOTU inh-1: -15

Results for CCN1CCN(c2cc(C)c3cc(NC(=O)CCC(=O)Nc4ccc(OC)cc4OC)ccc3n2)CC1 ?
Vc quorum ag: -1; Yp Topo-I inh: 6; PrPC surface inh: -3; CCHF vOTU inh-1: -11

How did COc1cc(/C=C2/C(=O)N(c3cccc(Br)c3)N=C2C)cc(OC)c1O do in these assays?
Vc quorum ag: 0; Yp Topo-I inh: 1; PrPC surface inh: 3; CCHF vOTU inh-1: 92*; CCHF vOTU inh-2: -26

How did O=C1Nc2ccccc2-n2nnnc2C1N1CCN(c2ccc(C(F)(F)F)cc2[N+](=O)[O-])CC1 (stereo not drawn) do in these assays?
PrPC surface inh: 0; CCHF vOTU inh-1: 32*; CCHF vOTU inh-2: -6

What do the screens show for `N#CCCN(C(=O)COC(=O)CCNS(=O)(=O)c1ccccc1)c1ccccc1`?
Vc quorum ag: inactive; Yp Topo-I inh: -1; PrPC surface inh: 8; CCHF vOTU inh-1: 58*; CCHF vOTU inh-2: 3

What do the screens show for `CC1SCC(=NOCc2ccccc2)CS1` (stereo not drawn)?
Vc quorum ag: -1; Yp Topo-I inh: 9; PrPC surface inh: 4; CCHF vOTU inh-1: -8

Results for Cc1ccc(C=Nc2ccc(N(C)C)cc2)o1 ?
Vc quorum ag: 4; Yp Topo-I inh: -9; PrPC surface inh: -6; CCHF vOTU inh-1: 33*; CCHF vOTU inh-2: -4

Results for CC(=C/c1ccccc1)/C=N/NC(=O)c1nnn(-c2nonc2N)c1CN1CCC(C)CC1 ?
Vc quorum ag: 0; Yp Topo-I inh: 21; PrPC surface inh: -2; CCHF vOTU inh-1: 4

Results for CCCCOc1cc(NCc2ccccc2)c2ncn(C(C)C)c2c1 ?
Vc quorum ag: 1; Yp Topo-I inh: 10; PrPC surface inh: -8; CCHF vOTU inh-1: 37*; CCHF vOTU inh-2: 10

What do the screens show for `CC(C)C[C@H](N)c1cn([C@@H](Cc2ccc(O)cc2)C(=O)N2CCNCC2)nn1`?
Vc quorum ag: -2; Yp Topo-I inh: -10; PrPC surface inh: -6; CCHF vOTU inh-1: -4

What do the screens show for `COc1ccc(C)cc1S(=O)(=O)N(C)CC(=O)Nc1ccc2c(c1)OCO2`?
Vc quorum ag: inactive; Yp Topo-I inh: -5; PrPC surface inh: 11; CCHF vOTU inh-1: 30*; CCHF vOTU inh-2: 0

How did O=C(N(c1ccccc1)c1ccccc1)N(c1ccccc1)c1ccccc1 do in these assays?
Vc quorum ag: 0; Yp Topo-I inh: 7; PrPC surface inh: -3; CCHF vOTU inh-1: 8

Results for CN1CCN(CC(=O)n2c3c(c4ccccc42)CCCC3)CC1 ?
Vc quorum ag: -2; Yp Topo-I inh: 0; PrPC surface inh: -7; CCHF vOTU inh-1: 45*; CCHF vOTU inh-2: -1

Results for O=C(O)c1cccc(NC2=C(N3CCOCC3)C(=O)c3ccccc3C2=O)c1 ?
Vc quorum ag: 4; Yp Topo-I inh: 2; PrPC surface inh: -5; CCHF vOTU inh-1: 79*; CCHF vOTU inh-2: 93*

How did CC(C)C[C@@H](COCc1cccc(C(F)(F)F)c1)N1CCN(C(=O)c2ccc(C(F)(F)F)cc2)CCC1=O do in these assays?
PrPC surface inh: 2; CCHF vOTU inh-1: 39*; CCHF vOTU inh-2: 16

Results for O=C1CC(C(=O)Nc2ccc(F)cc2)S/C(=N\N=C\c2ccco2)N1 (stereo not drawn) ?
Vc quorum ag: 0; Yp Topo-I inh: 1; PrPC surface inh: -2; CCHF vOTU inh-1: 35*; CCHF vOTU inh-2: -10

How did Cn1cc(/C=C2\SC(=S)N(NC(=O)c3ccccc3Cl)C2=O)c2ccccc21 do in these assays?
Vc quorum ag: 0; Yp Topo-I inh: -9; PrPC surface inh: 0; CCHF vOTU inh-1: 31*; CCHF vOTU inh-2: 27

Results for O=C(CCC1N=C2c3ccccc3N=C(SCc3ccc(F)cc3)N2C1=O)NCc1ccco1 (stereo not drawn) ?
Vc quorum ag: 0; Yp Topo-I inh: 23; PrPC surface inh: 1; CCHF vOTU inh-1: -9

Results for CCCc1ccc(Oc2cn[nH]c2-c2ccc(O)c(C)c2O)cc1 ?
Vc quorum ag: inactive; Yp Topo-I inh: -7; PrPC surface inh: 15; CCHF vOTU inh-1: 36*; CCHF vOTU inh-2: -9

How did CN(CC(=O)OCC(=O)NCc1ccccc1)S(=O)(=O)c1ccc(F)cc1 do in these assays?
Vc quorum ag: 0; Yp Topo-I inh: -9; PrPC surface inh: 4; CCHF vOTU inh-1: 1

How did CC1CCN(c2ccc(/C=N\Nc3nncn3N)cc2[N+](=O)[O-])CC1 do in these assays?
Vc quorum ag: inactive; Yp Topo-I inh: -6; PrPC surface inh: -5; CCHF vOTU inh-1: 88*; CCHF vOTU inh-2: 12

What do the screens show for `CCCCCCn1c(=O)n2n(c1=O)[C@@H]1CN(S(=O)(=O)c3ccc(C)cc3)C[C@]1(O)[C@@H](OC(=O)NCc1ccccc1F)C2`?
Vc quorum ag: 0; Yp Topo-I inh: 25; PrPC surface inh: 2; CCHF vOTU inh-1: 26

Results for CCOc1ccc(/C=C2\SC(=S)N(NS(=O)(=O)c3ccccc3)C2=O)cc1OC ?
Vc quorum ag: -1; Yp Topo-I inh: 14; PrPC surface inh: -15; CCHF vOTU inh-1: 41*; CCHF vOTU inh-2: 10

What do the screens show for `CCc1nc2c(OCCC3CCCCC3)cccn2c1N(C)C(=O)c1ccc(C)cc1`?
Vc quorum ag: -1; Yp Topo-I inh: 20; PrPC surface inh: 24; CCHF vOTU inh-1: 37*; CCHF vOTU inh-2: 6

What do the screens show for `CC1(CC(=O)N/N=C/c2ccc(-c3cccc(C(F)(F)F)c3)o2)OCCO1`?
Vc quorum ag: 0; Yp Topo-I inh: -3; PrPC surface inh: 3; CCHF vOTU inh-1: 35*; CCHF vOTU inh-2: -7

Results for CC(NC(=O)Cc1cccs1)c1ccc2c(c1)OCO2 (stereo not drawn) ?
Vc quorum ag: 0; Yp Topo-I inh: -7; PrPC surface inh: -2; CCHF vOTU inh-1: 2

What do the screens show for `CCc1nc2c(OCC3CCCCC3)cccn2c1N(C)C(=O)c1ccccc1F`?
Vc quorum ag: -3; Yp Topo-I inh: 20; PrPC surface inh: 20; CCHF vOTU inh-1: 31*; CCHF vOTU inh-2: -6

What do the screens show for `O=C(c1ccccc1)c1coc2c1C(=O)c1ccccc1C2=O`?
Vc quorum ag: 0; Yp Topo-I inh: -6; PrPC surface inh: -5; CCHF vOTU inh-1: 34*; CCHF vOTU inh-2: 59*

Results for Cc1ccc(S(=O)(=O)N2[C@@H](c3ccc(C(C)(C)C)cc3)C(C(=O)O)=CC[C@H]2c2cccs2)cc1 ?
Vc quorum ag: -1; Yp Topo-I inh: 18; PrPC surface inh: 3; CCHF vOTU inh-1: 32*; CCHF vOTU inh-2: 3

What do the screens show for `COc1ccc(CN2CCN(Cc3ccccc3C(F)(F)F)CC2)c(OC)c1`?
Vc quorum ag: inactive; Yp Topo-I inh: 23; PrPC surface inh: -5; CCHF vOTU inh-1: 30*; CCHF vOTU inh-2: -2
